{"source": "PubChem BioAssay (NCI)", "note": "About 83,000 compounds went through this panel and 20% of them were active in at least one assay; those are over-represented in the sample as a whole.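 For each line, cells grew in 96-well plates with the test compound present at a single concentration for 48 hours.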 Unmarked numbers belong to inactive results. Calls of active or inactive are those of the source. The calls were made as follows: active = growth percent below 10; inactive = the rest.", "data": [{"system": "HL-60(TB) leukemia", "assay": "NCI-60 one-dose screen, 48 h (100 = growth as untreated, 0 = no growth, -100 = all killed)", "conditions": "10 µM unless noted", "values": [{"smiles": "O=C1C(SCc2ccccc2)=C(Cl)CN1c1ccccc1", "growth": "72.6%"}, {"smiles": "Cc1ccc2ccc3ccc(C)nc3c2n1.Cc1ccc2ccc3ccc(C)nc3c2n1.Oc1c(Cl)cc(Cl)c2ccc(CN3CCCCC3)nc12.[Ru]", "growth": "-52.1% (active)"}, {"smiles": "COc1ccc(-c2cc(-c3cccc4ccccc34)n3c(n2)nc2ccccc23)cc1", "growth": "-0.785% (active)"}, {"smiles": "COc1ccc(C(=O)c2cc(C(=O)/C=C/c3c(Cl)cccc3Cl)c3cc(C)ccn23)cc1", "growth": "101%"}, {"smiles": "CN1CCN(c2ccc3c(C(N)=O)c(NC(=O)c4ccc(C(C)(C)C)cc4)sc3c2)CC1", "growth": "28.5%"}, {"smiles": "Nc1nc(Nc2ccccc2SSc2ccccc2Nc2nc(N)nc(-c3ccccc3)n2)nc(-c2ccccc2)n1", "growth": "62.1%"}, {"smiles": "C=CCSC1=NC2C(N(CC)C(=O)N2CC)N1/N=C/C=C/c1ccccc1OC", "note": "(stereo not given)", "growth": "45.6%"}, {"smiles": "Cc1ccc(-c2nnc3sc(C4=Cc5ccccc5OC=C4)nn23)cc1", "growth": "85%"}, {"smiles": "CC(=NNc1ncnc2ccccc12)c1ccc(S(C)(=O)=O)cc1", "growth": "98.9%"}, {"smiles": "CC[C@]12C=CCN3CC[C@@]4(c5cc(NC(=O)COc6cc(O)c7c(=O)cc(-c8ccccc8)oc7c6)c(OC)cc5N(C)[C@H]4[C@@](O)(C(=O)OC)[C@@H]1OC(C)=O)[C@@H]32", "growth": "-44.9% (active)"}, {"smiles": "O=C(N/N=C/c1ccc[nH]1)c1[nH]c2ccc(Br)cc2c1-c1ccccc1", "growth": "-39.1% (active)"}, {"smiles": "COc1cc(-c2nc(-c3ccccc3)[nH]c2-c2ccnc(NCCCNS(=O)(=O)c3cccc(F)c3)n2)ccc1F", "growth": "94.8%"}, {"smiles": "Cn1c(SCC(=O)Nc2ccc(-c3nc4ccc([N+](=O)[O-])cc4[nH]3)cc2)nc2ccccc2c1=O", "growth": "91.1%"}, {"smiles": "CCOC(=O)c1nn(-c2ccccc2)c(=O)c2c(N)c(C#N)c(-c3cccs3)cc12", "growth": "113%"}, {"smiles": "CCN(CC)c1cn(-c2ccc(S(N)(=O)=O)cc2)nn1", "growth": "105%"}, {"smiles": "C#C[C@]1(O)CC[C@H]2[C@@H]3CC=C4c5sc(-c6ccc(C)cc6)nc5CC[C@]4(C)[C@H]3CC[C@@]21C", "growth": "-2.49% (active)"}, {"smiles": "Fc1cccc(Cl)c1/C=N/Nc1nc(N/N=C/c2c(F)cccc2Cl)nc(N2CCCCC2)n1", "growth": "1.27% (active)"}, {"smiles": "CC(=O)c1nnn(-c2c(C(=O)n3nc(C)cc3C)sc(=S)n2-c2ccccc2)c1C", "growth": "110%"}, {"smiles": "Fc1ccc(-c2cc3nc(C(Cl)Cl)nc(-c4ccco4)n3n2)cc1", "growth": "-42.7% (active)"}, {"smiles": "O=C(Nc1cccc(C(F)(F)F)c1)c1cc(-c2ccc(F)cc2F)ccc1O", "growth": "-40.7% (active)"}, {"smiles": "c1n[nH]cc1-c1nc2ccc3[nH]ncc3c2c2c1CCCC2", "growth": "22.5%"}, {"smiles": "COc1ccc(/C=N/Nc2nc(Nc3ccccc3)nc(Nc3ccc(S(N)(=O)=O)cc3)n2)cc1", "growth": "83.8%"}, {"smiles": "CCC(=O)Nc1cc(Nc2cc(NC3CC3)n3ncc(C#N)c3n2)ccc1C", "growth": "5.84% (active)"}, {"smiles": "CC1=C(C)C(=O)C(Nc2ccc3c(c2)OCCO3)=C(Br)C1=O", "growth": "-44.2% (active)"}, {"smiles": "NNC(=O)c1sc2nc(-c3cnccn3)cc(-c3cccs3)c2c1N", "growth": "105%"}, {"smiles": "CN1CCN(c2ccc(Nc3nc(NCCNS(=O)(=O)c4ccc(Cl)cc4)c4sccc4n3)cc2)CC1", "growth": "80.1%"}, {"smiles": "C=C(C)[C@@H]1CC[C@]2(C(=O)O)CC[C@]3(C)[C@H](CC[C@@H]4[C@@]5(C)C/C(=C/c6ccccn6)C(=O)C(C)(C)[C@@H]5CC[C@]43C)[C@@H]12", "growth": "15.3%"}, {"smiles": "Cc1nn(-c2ccccc2)c2ncnc(N/N=C/c3ccccc3O)c12", "growth": "-7.88% (active)"}, {"smiles": "CC/C(=C/c1c(O)cccc1OC)c1ccc2c(OC)cccc2[o+]1", "growth": "106%"}, {"smiles": "OCC(Nc1ncnc2ccc(-c3cnc4cnccn34)cc12)c1ccccc1", "note": "(stereo not given)", "growth": "78.1%"}, {"smiles": "NS(=O)(=O)c1cccc(Nc2nc(SCC(=O)c3ccc([N+](=O)[O-])cc3)nc3ccccc23)c1", "growth": "0.866% (active)"}, {"smiles": "CN1CCN(c2ccc(C(=O)/C=C/c3ccc(Cl)c(C(F)(F)F)c3)cc2)CC1", "growth": "-22.6% (active)"}, {"smiles": "O=C1[C@H]2Cc3c([nH]c4ccccc34)[C@H](c3ccc(Cl)cc3)N2C(=O)CN1C1CCN(Cc2c(Cl)cccc2Cl)CC1", "growth": "62.1%"}, {"smiles": "Brc1cccc(-c2cc(-c3cnc4c(c3)OCCO4)n[nH]2)c1", "growth": "21.2%"}, {"smiles": "N#Cc1c(-c2cccs2)cc(-c2cnccn2)nc1SCC(=O)N/N=C/c1ccc(Cl)cc1", "growth": "110%"}, {"smiles": "C=CCn1c(SCC(=O)Nc2ccc(C(=O)/C=C/c3ccc(Br)cc3)cc2)nnc1-c1c[nH]c2ccccc12", "growth": "84.3%"}, {"smiles": "NC(N)=Nc1ccc(Oc2cccc(Nc3ccc(Cl)c(C(F)(F)F)c3)c2)cc1", "growth": "1.32% (active)"}, {"smiles": "O=C(CN1C(=O)/C(=C/c2ccccc2)SC1=S)N1CCOCC1", "growth": "89.1%"}, {"smiles": "CN1CCN(c2ccc(C(=O)/C=C/c3cc(F)cc(C(F)(F)F)c3)cc2)CC1", "growth": "3.06% (active)"}, {"smiles": "Cn1cc(-c2cc(N)n3nc(-c4cn(C)c5ccccc45)cc3n2)c2ccccc21", "growth": "11.6%"}]}]}
